In PubChem BioAssay AID1159580 (chemical genetic matrix, 2015):
Where “and” joins values, the source holds several entries; their conditions need not be identical. Identical values can stand only once. Out of some 5,500 compounds screened, about 2,000 (36%) were called active. Inconclusive results (about 18%) are left out. Rule as the data show it: active = normalized growth mostly below about 0.91 (no sharp cut-off); inconclusive = no clear call, values can overlap the other calls; inactive = mostly above about 0.92. Some of the results follow.

Test: chemical genetic growth profiling, strain panel (AID 1159580);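 also: tested at 20 µM; growth read once vehicle control cultures reached saturation at 30 °C; 1 = growth at the plate median or of vehicle wells; lower values mean less growth of the strain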
Conditions: S. cerevisiae deletion strains, growth OD

Measured: normalized growth

COc1ccc2c(c1)c(CC(=O)OCC(=O)O)c(C)n2C(=O)c1ccc(Cl)cc1
inactive: locus YAL013W, strain DEP1, hits give low values 1.01 | locus YAL021C, strain ccr4, hits give low values 0.982 | locus YAL026C, strain drs2, hits give low values 1.01 | locus YAL030W, strain snc1, hits give low values 0.99 | locus YBL061C, strain skt5, hits give low values 1 | locus YBR009C, strain hhf1, hits give low values 0.991 | locus YBR021W, strain FUR4, hits give low values 1.01 | locus YBR023C, strain chs3, hits give low values 1.01 | locus YBR171W, strain sec66, hits give low values 0.978 | locus YBR229C, strain ROT2, hits give low values 1.02 | locus YBR231C, strain swc5, hits give low values 0.973 | locus YBR279W, strain paf1, hits give low values 1.01 | locus YCL011C, strain gbp2, hits give low values 1.02 | locus YCL016C, strain dcc1, hits give low values 1.01 | locus YCL029C, strain bik1, hits give low values 1.04 | locus YCL069W, strain vba3, hits give low values 1 | locus YCR088W, strain abp1, hits give low values 1.01 | locus YDL005C, strain med2, hits give low values 0.979 | locus YDL035C, strain GPR1, hits give low values 1.02 | locus YDL040C, strain nat1, hits give low values 0.995 | locus YDL074C, strain BRE1, hits give low values 1.01 | locus YDL101C, strain DUN1, hits give low values 1.02 | locus YDL134C, strain PPH21, hits give low values 1.02 | locus YDL185W, strain tfp1, hits give low values 1.02 | locus YDL192W, strain arf1, hits give low values 1.02 | locus YDR001C, strain nth1, hits give low values 1.01 | locus YDR069C, strain doa4, hits give low values 0.996 | locus YDR101C, strain arx1, hits give low values 1.02 | locus YDR137W, strain rgp1, hits give low values 1.02 | locus YDR150W, strain NUM1, hits give low values 1.02 | locus YDR159W, strain sac3, hits give low values 0.964 | locus YDR162C, strain NBP2, hits give low values 1.01 | locus YDR195W, strain ref2 0.939 | locus YDR297W, strain sur2, hits give low values 1 | locus YDR318W, strain mcm21, hits give low values 1.02 | locus YDR334W, strain swr1, hits give low values 1 | locus YDR335W, strain msn5, hits give low values 0.989 | locus YDR388W, hits give low values 1.01 | locus YDR392W, strain spt3, hits give low values 1.03 | locus YDR502C, strain sam2, hits give low values 1.03 | locus YEL003W, strain gim4, hits give low values 0.988 | locus YEL037C, strain rad23, hits give low values 1 | locus YEL061C, strain CIN8 (second series), hits give low values 0.995 | locus YEL061C, strain CIN8, hits give low values 1.01 | locus YER015W, strain faa2, hits give low values 1 | locus YER016W, strain bim1, hits give low values 1.01 | locus YER110C, hits give low values 1.02 | locus YER111C, strain swi4, hits give low values 0.991 | locus YER155C, strain BEM2 (second series), hits give low values 0.989 | locus YER155C, strain BEM2, hits give low values 1.01 | locus YER167W, strain BCK2, hits give low values 1.01 | locus YFR010W, strain ubp6, hits give low values 0.994 | locus YGL078C, strain dbp3, hits give low values 1.01 | locus YGL086W, strain mad1, hits give low values 1.01 | locus YGL167C, strain pmr1, hits give low values 0.987 | locus YGL173C, strain kem1, hits give low values 0.976 | locus YGL227W, strain vid30, hits give low values 0.999 | locus YGL240W, strain doc1, hits give low values 0.982 | locus YGL248W, strain PDE1, hits give low values 1.01 | locus YGL253W, strain hxk2, hits give low values 1.01 | locus YGR078C, strain PAC10, hits give low values 1.02 | locus YGR135W, strain pre9, hits give low values 1.02 | locus YGR229C, strain SMI1, hits give low values 1.02 | locus YGR252W, strain gcn5, hits give low values 0.987 | locus YHR013C, strain ard1, hits give low values 1.09 | locus YHR027C, strain rpn1, hits give low values 0.999 | locus YHR030C, strain SLT2, hits give low values 1.02 and 0.958 | locus YHR079C, strain IRE1 (second series), hits give low values 1.01 | locus YHR079C, strain IRE1, hits give low values 0.941 | locus YHR094C, strain hxt1, hits give low values 1.01 | locus YHR129C, strain ARP1, hits give low values 1 | locus YHR142W, strain chs7, hits give low values 1.01 | locus YHR200W, strain rpn10, hits give low values 1.01 | locus YIL066C, strain RNR3, hits give low values 1.02 | locus YIL073C, strain SPO22, hits give low values 1.06 | locus YIL125W, strain kgd1, hits give low values 1.01 | locus YIR030C, strain dcg1, hits give low values 1.02 | locus YJL092W, strain hpr5, hits give low values 0.981 | locus YJL095W, strain BCK1 (second series), hits give low values 1.01 | locus YJL095W, strain BCK1, hits give low values 1.05 and 0.968 | locus YJL115W, strain asf1, hits give low values 0.992 | locus YJL129C, strain trk1, hits give low values 0.979 | locus YJL134W, strain LCB3, hits give low values 1.01 | locus YJL154C, strain vps35, hits give low values 0.992 | locus YJL164C, strain tpk1, hits give low values 1.03 | locus YJL166W, strain qcr8, hits give low values 0.974 | locus YJL168C, strain set2, hits give low values 1.01 | locus YJL187C, strain SWE1 (second series), hits give low values 1.03 | locus YJL187C, strain SWE1, hits give low values 1.01 | locus YJR043C, strain POL32, hits give low values 1.03 | locus YJR066W, strain TOR1, hits give low values 0.89
